Source: PubChem BioAssay (Tox21)
Values joined by “and” are separate entries in the source; they are usually repeats but may differ in a detail not shown here. Equal values may be shown once. Records with an inconclusive call do not appear. Where a call stands in place of a potency, no number is given. Some compounds were tested as several samples or in several runs, with calls that do not always agree. Active and inactive are the calls of the source. Unless noted, calls follow the shape of the dose curve; as a rule, active = well fitted curve in the direction sought with a large enough effect in the repeat runs; inconclusive = weak or mixed curves; inactive = no such curve, though single readings can be large; an effect the other way counts as inactive or inconclusive.

Legend:
[1] = qHTS assay to identify small molecule antagonists of the estrogen receptor alpha (ER-alpha) signaling pathway using the BG1 cell line in the presence of 0.1 nM 17-beta-estradiol - cell viability counter screen (AID 1259241); also: nearly all actives have a fitted effect of over 40% in size
Procedure, shortened: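 The cell line endogenously expresses full-length ER-alpha and carries four EREs driving luciferase. Cells are cultured 5 days hormone-free, treated 22 hr with compounds and 0.1 nM estradiol, then viability is read by fluorescence.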

[2] = qHTS assay to identify small molecule antagonists of the androgen receptor (AR) signaling pathway using the MDA cell line in the presence of 0.5 nM R1881 - cell viability counter screen (AID 1259242); also: nearly all actives have a fitted effect of over 45% in size
Procedure, shortened: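 Human breast carcinoma MDA-kb2 cells, cultured without CO2, receive compounds alongside 0.5 nM (final) R1881 agonist. After 16 hr at 37C, viability is taken as live-cell protease signal.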

[3] = qHTS assay to identify small molecule HDAC inhibitors (AID 1259364);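 also: wild-type HCT-116 cells with endogenous class I/II HDAC activity; top concentration of the series differs between compounds; nearly all actives have a fitted effect of over 45% in size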
Procedure, shortened: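 After a 2 hr compound incubation (37C, 5% CO2), HCT-116 cells seeded at 1,500/well the day before received HDAC-Glo reagent; signal read as luminescence after 30 min at room temperature.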

[4] = qHTS assay to identify small molecule HDAC inhibitors - cell viability counter screen (AID 1259365); also: series mostly up to about 92 µM; nearly all actives have a fitted effect of over 50% in size
Procedure, shortened: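 Viability readout: CellTiter-Glo luminescence. Wild-type HCT-116 cells, 2hr compound treatment following overnight attachment at 37 C.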

[5] = qHTS assay to identify small molecule antagonists of the sonic hedgehog signaling (Shh) pathway - cell viability counter screen (AID 1259367); also: nearly all actives have a fitted effect of over 55% in size; also: potency is read from the fitted curve at half-maximal effect
Procedure, shortened: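 CellTiter-Fluor signal in conditioned medium-stimulated 3T3 Gli1-Luc cells, 23 hr compound exposure, 37C.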

[6] = qHTS assay to identify small molecule agonists of the sonic hedgehog signaling (Shh) pathway (AID 1259368; calls by dose curve;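 also: NIH/3T3-derived 3T3Gli1-Luc cells carrying a stable Gli1-driven firefly luciferase reporter; series mostly up to about 92 µM; nearly all actives have a fitted effect of over 15% in size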)
Procedure, shortened: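 Stable NIH/3T3 Gli1-Luc reporter clone; 24 hr cpd exposure after a 4 hr settling period; luminescence endpoint.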

[7] = qHTS assay to identify small molecule agonists of the sonic hedgehog signaling (Shh) pathway - cell viability counter screen (AID 1259366); also: nearly all actives have a fitted effect of over 50% in size
Procedure, shortened: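 Viability measured fluorometrically (CellTiter-Fluor, 1hr, 37C) in 3T3 Gli1-Luc reporter cells after 23hr compound exposure within a 24hr incubation at 37C/5% CO2.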

[8] = molecular target: Androgen receptor (Homo sapiens) (UniProt P10275); assay: qHTS assay to identify small molecule antagonists of the androgen receptor (AR) signaling pathway using the MDA cell line in the presence of 0.5 nM R1881 (AID 1259243); also: nearly all actives have a fitted effect of over 50% in size
Procedure, shortened: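 Cells: MDA-kb2 (MMTV-luc). Stimulus: 0.5 nM R1881. Time: 16 hr, 37C, no CO2. Detection: ONE-Glo luminescence after 30 min at RT.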

[9] = qHTS assay to identify small molecule phospholipidosis (PLD) inducers (AID 1259344; active = well fitted curve in the direction sought with a large enough effect; an effect the other way counts as inactive or inconclusive)
Procedure, shortened: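 Accumulated phospholipid, stained red by LipidTOX during 24 h compound treatment of HepG2 cells at 37 C, is quantified from images as pit number and intensity, normalised per cell using Hoechst-stained nuclei.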

[10] = molecular target: Estrogen receptor (Homo sapiens) (UniProt P03372); assay: qHTS assay to identify small molecule antagonists of the estrogen receptor alpha (ER-alpha) signaling pathway using the BG1 cell line in the presence of 0.1 nM 17-beta-estradiol (AID 1259244); also: nearly all actives have a fitted effect of over 50% in size
Procedure, shortened: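 Seeding of stripped-serum-adapted VM7Luc4E2 cells, 24 h attachment, compound transfer, then 0.1 nM final 17beta-estradiol; after 22 h incubation, ONE-Glo reagent and luminescence reading.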

Estrogen receptor (Homo sapiens), sequence (P03372 whole entry, looked up): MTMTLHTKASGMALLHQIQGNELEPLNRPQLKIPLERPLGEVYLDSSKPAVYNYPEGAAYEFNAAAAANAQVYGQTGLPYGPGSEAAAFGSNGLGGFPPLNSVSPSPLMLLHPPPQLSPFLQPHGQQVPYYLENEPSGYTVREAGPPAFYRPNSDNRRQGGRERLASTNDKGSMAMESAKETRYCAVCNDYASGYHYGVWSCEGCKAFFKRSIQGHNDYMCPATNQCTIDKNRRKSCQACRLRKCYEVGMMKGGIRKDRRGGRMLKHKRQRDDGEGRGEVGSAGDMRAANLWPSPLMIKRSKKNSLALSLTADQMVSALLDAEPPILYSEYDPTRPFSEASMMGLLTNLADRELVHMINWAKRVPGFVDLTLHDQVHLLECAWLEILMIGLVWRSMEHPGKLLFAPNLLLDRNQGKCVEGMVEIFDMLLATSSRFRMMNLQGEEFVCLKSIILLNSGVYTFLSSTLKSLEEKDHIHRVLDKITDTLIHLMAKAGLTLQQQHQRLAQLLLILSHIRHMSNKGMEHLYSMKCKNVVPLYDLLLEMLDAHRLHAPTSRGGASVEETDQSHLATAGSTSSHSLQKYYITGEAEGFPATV
Androgen receptor (Homo sapiens), sequence (P10275 whole entry, looked up): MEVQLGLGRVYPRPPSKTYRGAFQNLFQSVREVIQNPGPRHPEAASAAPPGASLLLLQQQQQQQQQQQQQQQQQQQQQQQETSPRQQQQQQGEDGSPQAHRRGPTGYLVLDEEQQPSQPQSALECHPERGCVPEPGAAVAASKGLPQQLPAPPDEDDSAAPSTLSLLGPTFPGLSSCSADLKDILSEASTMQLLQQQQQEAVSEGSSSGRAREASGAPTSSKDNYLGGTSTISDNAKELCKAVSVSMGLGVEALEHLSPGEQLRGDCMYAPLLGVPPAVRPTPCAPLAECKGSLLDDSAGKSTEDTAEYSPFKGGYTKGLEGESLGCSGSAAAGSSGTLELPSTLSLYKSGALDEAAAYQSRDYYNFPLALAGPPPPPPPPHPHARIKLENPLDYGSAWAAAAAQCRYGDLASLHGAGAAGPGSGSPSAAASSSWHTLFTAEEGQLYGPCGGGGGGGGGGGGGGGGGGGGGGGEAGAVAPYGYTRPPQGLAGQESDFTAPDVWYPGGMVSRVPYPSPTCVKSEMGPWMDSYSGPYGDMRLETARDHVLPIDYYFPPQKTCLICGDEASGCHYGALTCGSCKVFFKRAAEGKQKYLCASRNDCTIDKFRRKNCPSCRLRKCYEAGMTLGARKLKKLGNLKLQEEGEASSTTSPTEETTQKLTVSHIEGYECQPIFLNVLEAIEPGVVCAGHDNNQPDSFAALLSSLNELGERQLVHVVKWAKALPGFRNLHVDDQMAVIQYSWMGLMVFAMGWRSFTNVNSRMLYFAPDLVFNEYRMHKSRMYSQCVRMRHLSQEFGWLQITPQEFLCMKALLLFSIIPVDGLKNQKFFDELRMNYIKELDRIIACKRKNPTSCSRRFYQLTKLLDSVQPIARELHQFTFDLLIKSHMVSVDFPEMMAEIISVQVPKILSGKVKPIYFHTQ

O=C(CCCN1CCC(O)(c2cccc(C(F)(F)F)c2)CC1)c1ccc(F)cc1
outcome [1]: inactive | Potency [2]: inactive | Potency [3]: inactive | outcome [4]: inactive | Potency [5]: inactive | outcome [6]: inactive

CCc1cccc2c(CCO)c[nH]c12
outcome [1]: inactive | Potency [2]: inactive | Potency [3]: inactive | outcome [4]: inactive | Potency [7]: inactive | Potency [5]: inactive | outcome [6]: inactive

CC(C)=CCCC(C)CC(=O)O (configuration not stated)
outcome [1]: inactive | Potency [2]: inactive | Potency [3]: inactive | outcome [4]: inactive | Potency [5]: inactive | outcome [6]: inactive

CCCCCCCCS(=O)(=O)Cl
outcome [1]: inactive | Potency [2]: inactive | Potency [3]: inactive | outcome [4]: inactive | Potency [7]: inactive | Potency [5]: inactive | outcome [6]: inactive

CCc1ccc(O)c(OC)c1
outcome [1]: inactive | Potency [2]: inactive | Potency [3]: inactive | outcome [4]: inactive | Potency [7]: inactive | Potency [5]: inactive | outcome [6]: inactive

COC(=O)c1ccc(C)cc1C1=NC(C)(C(C)C)C(=O)N1 (configuration not stated)
outcome [1]: inactive | Potency [2]: inactive | outcome [4]: inactive | Potency [7]: inactive | Potency [5]: inactive | outcome [6]: inactive

C=CCOCC(CC)(CO)COCC=C
outcome [1]: inactive | Potency [2]: inactive | Potency [3]: inactive | outcome [4]: inactive | Potency [7]: inactive | Potency [5]: inactive | outcome [6]: inactive

CC(NC(CCc1ccccc1)C(=O)O)C(=O)N1C(=O)N(C)CC1C(=O)O (configuration not stated)
Potency [2]: inactive | Potency [8]: inactive | Potency [3]: inactive | outcome [4]: inactive | Potency [7]: inactive | Potency [5]: inactive | outcome [6]: inactive

C[C@H]1C[C@@H](O)CC(C)(C)C1
outcome [1]: inactive | Potency [2]: inactive | Potency [3]: inactive | outcome [4]: inactive | Potency [7]: inactive | Potency [5]: inactive | outcome [6]: inactive

CCCCCCCCCCCCN(CCCCCCCCCCCC)CCCCCCCCCCCC
outcome [1]: inactive | Potency [2]: inactive | outcome [4]: inactive | Potency [7]: inactive | Potency [5]: inactive | outcome [6]: inactive

CN1CCN(c2cc3c(cc2F)c(=O)c(C(=O)O)cn3-c2ccc(F)cc2)CC1
Potency [2]: inactive | Potency [8]: inactive | Potency [9]: inactive | outcome [4]: inactive | Potency [7]: inactive | Potency [5]: inactive | outcome [6]: inactive

CCOC(=O)CC(C)=O
outcome [1]: inactive | Potency [2]: inactive | Potency [3]: inactive | outcome [4]: inactive | Potency [7]: inactive | Potency [5]: inactive | outcome [6]: inactive

COC(=O)CC(C)=O
outcome [1]: inactive | Potency [2]: inactive | Potency [3]: inactive | outcome [4]: inactive | Potency [7]: inactive | Potency [5]: inactive | outcome [6]: inactive

OC[C@]1(O)OC[C@@H](O)[C@H](O)[C@@H]1O
outcome [1]: inactive | Potency [2]: inactive | Potency [3]: inactive | outcome [4]: inactive | Potency [5]: inactive | outcome [6]: inactive

CCOC(=O)c1c(C)n(C)c2ccc(O)cc12
Potency [2]: inactive | Potency [8]: inactive | Potency [9]: inactive | Potency [3]: inactive | outcome [4]: inactive | Potency [7]: inactive | Potency [5]: inactive | outcome [6]: inactive

O=C1CCCC(=O)C1
outcome [1]: inactive | Potency [2]: inactive | Potency [3]: inactive | outcome [4]: inactive | Potency [7]: inactive | Potency [5]: inactive | outcome [6]: inactive

CC/C=C\CC/C=C/C(OCC)OCC
outcome [1]: inactive | Potency [2]: inactive | outcome [4]: inactive | Potency [7]: inactive | Potency [5]: inactive | outcome [6]: inactive

O=C(O)CNC(=O)c1ccc([N+](=O)[O-])cc1
outcome [1]: inactive | Potency [2]: inactive | Potency [3]: inactive | outcome [4]: inactive | Potency [7]: inactive | Potency [5]: inactive | outcome [6]: inactive

CN1N=C(C(N)=O)CCC1=O
Potency [2]: inactive | Potency [8]: inactive | outcome [10]: inactive | Potency [3]: inactive | outcome [4]: inactive | Potency [7]: inactive | Potency [5]: inactive | outcome [6]: inactive

CC(C)CNCC(C)C
outcome [1]: inactive | Potency [2]: inactive | Potency [3]: inactive | outcome [4]: inactive | Potency [5]: inactive | outcome [6]: inactive

C/C=C(\C)C#N
outcome [1]: inactive | Potency [2]: inactive | outcome [4]: inactive | Potency [5]: inactive | outcome [6]: inactive

CCC(C)S (configuration not stated)
activity change, negative = cytotoxicity [1]: 5.76% [at 3.27 µM] (inactive) | viability change, negative = cytotoxic [2]: 1.28% [at 3.26 µM] (inactive) | activity change, negative = inhibition [3]: 0.148% [at 3.27 µM] (inactive) | activity change, negative = cytotoxicity [4]: 1.61% [at 3.27 µM] (inactive) | viability change, negative = cytotoxic [5]: 3.76% [at 3.27 µM] (inactive) | activity change [6]: -0.25% [at 3.27 µM] (inactive)

NS(=O)(=O)c1ccccc1Cl
outcome [1]: inactive | Potency [2]: inactive | Potency [3]: inactive | outcome [4]: inactive | Potency [7]: inactive | Potency [5]: inactive | outcome [6]: inactive

CC/C=C\CC/C=C/CO
outcome [1]: inactive | Potency [2]: inactive | Potency [3]: inactive | outcome [4]: inactive | Potency [7]: inactive | Potency [5]: inactive | outcome [6]: inactive

C1OCOCO1
outcome [1]: inactive | Potency [2]: inactive | outcome [4]: inactive | Potency [7]: inactive | Potency [5]: inactive | outcome [6]: inactive

CCn1ccnc1CC1COc2ccccc2O1 (configuration not stated)
Potency [2]: inactive | Potency [8]: inactive | outcome [10]: inactive | Potency [9]: inactive | Potency [3]: inactive | outcome [4]: inactive | Potency [7]: inactive | Potency [5]: inactive | outcome [6]: inactive

O=C1NC(=O)[C@@]2(CCOc3ccc(F)cc32)N1
Potency [2]: inactive | outcome [10]: inactive | Potency [9]: inactive | Potency [3]: inactive | outcome [4]: inactive | Potency [7]: inactive | Potency [5]: inactive | outcome [6]: inactive

CCCCCCCCCCCCCCCCC
Potency [2]: inactive | outcome [10]: inactive | Potency [3]: inactive | outcome [4]: inactive | Potency [7]: inactive | Potency [5]: inactive | outcome [6]: inactive

O=c1n(CCO)c(=O)n(CCO)c(=O)n1CCO
Potency [2]: inactive | outcome [10]: inactive | Potency [3]: inactive | outcome [4]: inactive | Potency [7]: inactive | Potency [5]: inactive and 54.5 µM (active) | outcome [6]: inactive
